Assay outcomes as filed in PubChem.
RecA splice inh: blocks M. tuberculosis RecA intein splicing. AID 2221. inhibition, % (no concentration beside the values). P9WHJ3. hit rate 0.75% among 290,000. cell-free RecA intein splicing, fluorescence; in the data active = inhibition above about 30%;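 also: 0% = vehicle wells and 100% = reference inhibitor control wells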
Target sequence (P9WHJ3 whole entry, looked up, canonical isoform): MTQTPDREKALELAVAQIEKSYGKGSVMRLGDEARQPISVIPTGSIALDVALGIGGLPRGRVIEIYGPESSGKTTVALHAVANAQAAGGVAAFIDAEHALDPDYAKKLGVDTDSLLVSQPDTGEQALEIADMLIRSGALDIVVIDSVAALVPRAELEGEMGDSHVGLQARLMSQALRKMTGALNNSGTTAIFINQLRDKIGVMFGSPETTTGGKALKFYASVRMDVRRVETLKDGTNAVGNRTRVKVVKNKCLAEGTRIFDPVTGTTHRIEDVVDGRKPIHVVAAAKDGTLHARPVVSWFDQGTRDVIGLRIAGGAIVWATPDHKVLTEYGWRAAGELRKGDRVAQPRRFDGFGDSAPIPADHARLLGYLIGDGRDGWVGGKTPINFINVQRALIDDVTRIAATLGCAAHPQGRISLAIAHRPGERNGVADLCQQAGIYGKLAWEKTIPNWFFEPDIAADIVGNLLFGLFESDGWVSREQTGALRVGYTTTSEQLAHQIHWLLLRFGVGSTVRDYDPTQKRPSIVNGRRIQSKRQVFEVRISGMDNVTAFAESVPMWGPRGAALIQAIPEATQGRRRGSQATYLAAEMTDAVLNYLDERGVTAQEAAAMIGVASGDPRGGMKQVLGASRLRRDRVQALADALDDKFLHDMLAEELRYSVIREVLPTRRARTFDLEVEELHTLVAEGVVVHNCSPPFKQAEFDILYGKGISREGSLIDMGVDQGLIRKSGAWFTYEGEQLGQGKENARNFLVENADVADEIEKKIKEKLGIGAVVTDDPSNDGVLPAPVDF
Mtb betalactam: beta-lactam sensitization of Mtb H37Rv | inhibition, % at 25 µM | M. tuberculosis H37Rv growth with meropenem, percent inhibition | AID 434955 | hit rate 0.27% among 330,000;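 also: growth measured after seven days incubation then overnight dye step; 0% = bacteria only wells and 100% = bacteria with antibiotic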
FadD28 binding: inhibitors of Mycobacterium tuberculosis FadD28 bisubstrate binding; FadD28 bisubstrate probe binding, fluorescence polarization; inhibition, % at 12.5 µM; hit rate 0.22% among 360,000; AID 588549; in the data active = inhibition above about 8.5%, passing the limit was not always enough
UGM FP inh: blocks M. tuberculosis UGM enzyme. P9WIQ1. purified UGM, fluorescence polarization probe displacement. inhibition, % at 10 µM. hit rate 0.06% among 320,000. AID 504406; in the data active = inhibition above about 10%, passing the limit was not always enough
Mtb hypoxia inh: Mtb hypoxia fluorescent reporter inhibition; M. tuberculosis hypoxia-regulated fluorescent reporter, fluorescence; fluorescence inhibition, % (test concentration not listed); hit rate 0.1% among 300,000; AID 1159583; in the data active = fluorescence inhibition mostly above about 23%, no sharp cut-off; inactive = mostly below about 17%
Rv3671c protease: inhibits the M. tuberculosis serine protease Rv3671c | P9WHR9 | inhibition, % at 5.96 µM | hit rate 0.048% among 320,000; in the data active = inhibition above about 38%;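 also: extracellular domain of Rv3671c used as enzyme; 0% = enzyme with DMSO and 100% = no enzyme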
GFP chromophore: counter-screen GFP chromophore formation inhibition | EC50, µM | AID 434968 | cell-free GFP chromophore formation, fluorescence | hit rate 83% among 2,100 | shares compounds with RecA splice inh
Numbers without * were called inactive; i = inactive; ? = inconclusive; . = not tested or not shown. A selection: hits, their analogues and other compounds. The true share with any hit is near 0.92%. Unless noted, no rule for the calls is given here.

SMILES	RecA splice inh	Mtb betalactam	FadD28 binding	UGM FP inh	Mtb hypoxia inh	Rv3671c protease	others
CCOc1ccc(C(=O)NN=Cc2ccc(-c3ccc(S(=O)(=O)Nc4ncccn4)cc3)o2)cc1	.	.	.	.	16	.
O=C(O)C(SC(C(=O)O)c1ccccc1)c1ccccc1 (stereo not drawn)	.	.	0	.	.	.
Cc1nc2c3c4c(sc3n3c(SCC(=O)NCc5ccco5)nnc3n2n1)COC(C)(C)C4	.	.	-2	.	.	.
O=C(O)CN1C(=O)/C(=C\c2cccc(OCc3ccc(Cl)cc3Cl)c2)SC1=S	40*	-2	-6	-1	.	.	GFP chromophore=21*
CC1=Nc2ccccc2/C1=C\c1sc(Nc2ccc(C)cc2)nc1O	-2	93	1	0	.	16
COc1cccc(-n2nc(C#N)c(Cl)cc2=O)c1	73*	.	-3	.	22	.	GFP chromophore=21*
Cc1ccsc1C=Nc1ccc(O)cc1	78*	-5	6	1	-9	-22	GFP chromophore=36*
Cc1cc(C)c(C2C(C#N)=C(N)Oc3n[nH]c(C)c32)cc1CN1CCCC1 (stereo not drawn)	25	-12	-1	2	6	5
Oc1ccc(N=Cc2ccc(O)c(O)c2)cc1	86*	-6	?	3	11	-13	GFP chromophore=24*
CCC1C(=O)N(c2nc(C)cc(C)n2)N=C1C (stereo not drawn)	67*	-4	-3	2	13	-4	GFP chromophore=20*
COc1ccc(OC)c(C2CC(=O)C(C)C(c3cc(OC)ccc3OC)N2)c1 (stereo not drawn)	0	-4	1	-2	4	3
O=C(CNC(=O)C1COc2ccccc2O1)N/N=C\c1ccccc1Cl (stereo not drawn)	0	-2	-1	4	.	-12	GFP chromophore=>38
Cc1ccc(-c2noc(-c3ccccc3C(=O)N3CCOCC3)n2)cc1	-3	-11	0	2	8	-3	GFP chromophore=>38
COc1ccc(C(=O)N2c3ccccc3C=CC2C#N)cc1 (stereo not drawn)	6	0	-1	1	-6	6
Cc1ccc(C(=O)NCc2ccc3c(c2)OCO3)c(Cl)c1	.	.	0	.	.	.
CCS(=O)(=O)c1ncc(Cl)c(C(=O)Nc2ccc(S(=O)(=O)N3CCC(C)CC3)cc2)n1	96*	-6	8.9*	2	.	-128	GFP chromophore=1.4*
CC(C)Cn1c(C(C)C)nc([N+](=O)[O-])c1S(=O)(=O)c1ccc(F)cc1	51*	-9	-1	-2	8	-3	GFP chromophore=>38
Cc1ccc(-c2[nH]nc3c2C(C)C(C#N)=C(N)O3)cc1 (stereo not drawn)	88*	-3	-1	0	6	-2	GFP chromophore=0.5*
Cc1ccc(C)c(Sc2ccc(NC(=O)CCl)cc2)c1	91*	91	.	-2	9	-3	GFP chromophore=7*
C/C(=C\c1ccc(N)cc1)c1nc2ccccc2[nH]1	-1	-5	-1	-2	8	0
CC(=O)n1cc(N(C(=O)CCl)c2ccc(Cl)cc2)c2ccccc21	59*	99	-2	-1	20	2	GFP chromophore=1.3*
Cc1[nH]n(-c2ccccc2)c(=O)c1C(c1cccc([N+](=O)[O-])c1O)c1c(C)[nH]n(-c2ccccc2)c1=O	93*	1	0	0	13	-198	GFP chromophore=1.3*
Cc1c(C(=O)NN)nn(-c2ccc(Cl)cc2)c(=O)c1C#N	43*	4	-1	0	-8	-14	GFP chromophore=31*
CCOc1cc(/C=C(\C#N)C(=O)Nc2cccc(C(=O)O)c2)cc(Br)c1OC(=O)c1ccc(OC)cc1	38*	12	-9	0	2	-83	GFP chromophore=21*
Nc1c(C(=O)Nc2nccs2)sc2nc(-c3cccs3)cc(C(F)(F)F)c12	-4	-5	-2	1	4	-9
SMILES	RecA splice inh	Mtb betalactam	FadD28 binding	UGM FP inh	Mtb hypoxia inh	Rv3671c protease	others
O=c1cccccc1NN=C1CCCCC1	-3	0	0	3	1	-1
O=C(NCC1COc2ccccc2O1)c1cc(S(=O)(=O)N2CCOCC2)c(Cl)cc1Cl (stereo not drawn)	.	.	-1	.	4	.
Oc1c(Br)cc(C=Nn2c(-c3ccccc3)n[nH]c2=S)cc1Br	.	.	.	.	10	.
O=[N+]([O-])c1ccc(S(=O)(=O)c2cccc(C(F)(F)F)c2)nc1	50*	100	-2	2	-18	6	GFP chromophore=30*
O=C(COC(=O)C1CC(=O)N(Cc2ccco2)C1)c1ccc(OC(=O)c2ccco2)cc1 (stereo not drawn)	35*	-1	-3	3	1	-15	GFP chromophore=>38
CC(=O)Nc1ccc(NC(=O)c2nc(S(=O)(=O)Cc3cccc(C)c3)ncc2Cl)cc1	31*	2	2	-3	.	0	GFP chromophore=20*
Cc1[nH]n(-c2ccccc2)c(=O)c1C(c1cccc([N+](=O)[O-])c1)c1c(C)[nH]n(-c2ccccc2)c1=O	85*	6	4	-2	11	-50	GFP chromophore=4.8*
O=C(N/N=C/c1c[nH]c2ccccc12)c1cc(Cl)ccc1O	-6	2	16*	4	.	11
CC1Cc2ccccc2N1C(=O)CSc1ccccn1 (stereo not drawn)	.	.	-1	.	.	.
O=C1C=C(NCCN2CCOCC2)C(=O)c2cnccc21	96*	18	.	-1	.	-101	GFP chromophore=1*
O=C(N/N=C\c1ccc(-c2ccccc2[N+](=O)[O-])o1)C1COc2ccccc2O1 (stereo not drawn)	33*	-12	-4	1	.	-75	GFP chromophore=39*
CC(=O)Oc1ccc2ccccc2c1C(NC(=O)Cc1ccccc1)c1ccc(Cl)cc1 (stereo not drawn)	43*	6	-4	1	4	-11	GFP chromophore=>38
CCOC(=O)c1c(C(F)(F)F)cc(-c2ccc(F)cc2)nc1C	-2	-1	-1	0	3	6
O=C(O)C1Nc2c(Cl)cc(Cl)c(Cl)c2C2C=CCC12 (stereo not drawn)	7	-1	7	-1	8	1
Cc1ccc(OCC(=O)Nc2nnn(C)n2)c(C)c1	-1	3	-4	-1	7	0
COCc1[nH]nc2c1C(c1ccsc1)C(C#N)=C(N)O2 (stereo not drawn)	64*	1	-3	-1	3	-5	GFP chromophore=35*
CCc1ccc(C2C(C#N)=C(N)C(C#N)(C#N)C3=CCC(C(C)(C)C)CC32)cc1 (stereo not drawn)	30*	20	0	1	-1	-1	GFP chromophore=15*
Cn1cc(C=C(C#N)C#N)c2ccccc21	-1	-5	-5	?	-1	2
O=c1[nH]cc(O)c(=O)[nH]1	89*	-11	-4	2	.	5	GFP chromophore=15*
COCC(C)NC(=O)CCS(=O)(=O)c1nc(-c2ccc(OC)cc2)cc(C(F)(F)F)n1 (stereo not drawn)	33*	21	-7	-2	13	-4	GFP chromophore=35*
COc1cc2c(cc1OC)-c1c3c(cc4c1[C@@H](C2)N(C)CC4)OCO3	44*	94	1	1	.	-132	GFP chromophore=21*
COc1ccc(-c2cc(C(F)(F)F)nc(S(C)(=O)=O)n2)cc1	72*	96	-8	-1	2	-9	GFP chromophore=14*
